We go through five compounds from PubChem BioAssay.

Active and inactive are the calls of the source.

For experiment [1], the system named is Plasmodium falciparum Sir2 (PF13_0152, Sir2A). Kind of experiment: pfSir2 binders on small-molecule microarrays, primary screen, biochemical, small-molecule microarray, 635 nm fluorescence (AID 1098).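 Note: score merges spot fluorescence intensity with its signal-to-noise ratio.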 The settings on record: small-molecule microarray binding, fluorescence 635 nm; higher = more signal.
Experiment [2] is described as follows: small-molecule microarray binders of probe aDKK1, primary screen, biochemical, biotinylated probe, 635/667 nm fluorescence (AID 1099).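 Note: score merges 667nm spot fluorescence with signal to noise across triplicate slides.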 The settings on record: higher = more signal.
The nature of experiment [3]: small-molecule microarray binders of probe aCHRDL2, primary screen, biochemical, biotinylated probe, 635/667 nm fluorescence (AID 1100). The settings on record: higher = more signal.
A short description of experiment [4]: splicing luciferase reporter signal modulators, primary screen, spliceosome inhibition project, cell-based, HEK293, splice +/- reporter (AID 1101).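 Note: HEK293 cells carrying a splicing-competent luciferase reporter gene; test concentration not given here.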 The note with it: luminescence, 24 h, higher = more signal, called active from +8 up or from −8 down.
Experiment [5] deals with Fibroblast growth factor 10 (Homo sapiens) (UniProt O15520). Kind of experiment: FGF10 binders on small-molecule microarrays, primary screen, biochemical, small-molecule microarray, 635 nm fluorescence (AID 1102). The note with it: FGF10 binding, fluorescence 635 nm, higher = more signal.
Chain of Fibroblast growth factor 10 (Homo sapiens) (O15520 whole entry, looked up): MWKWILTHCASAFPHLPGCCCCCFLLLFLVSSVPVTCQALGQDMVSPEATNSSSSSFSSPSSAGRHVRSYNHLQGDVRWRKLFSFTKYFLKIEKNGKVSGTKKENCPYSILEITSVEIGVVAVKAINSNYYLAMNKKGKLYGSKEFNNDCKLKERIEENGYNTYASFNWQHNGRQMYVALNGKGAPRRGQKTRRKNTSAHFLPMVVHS
Experiment [6] has as its system glycogen synthase kinase-3 (GSK3A per assay name; protocol says GSK3B). Kind of experiment: GSK3 binders on small-molecule microarrays, primary screen, biochemical, small-molecule microarray, 635 nm fluorescence, GSK3A (AID 1103). Note: the record names both GSK3A and GSK3B. The note with it: small-molecule microarray binding, fluorescence 635 nm; higher = more signal.
Experiment [7] concerns the target Epidermal growth factor receptor (Homo sapiens) (UniProt P00533). Kind of experiment: EGFR binders on small-molecule microarrays, primary screen, biochemical, small-molecule microarray, 635 nm fluorescence (AID 1104).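 Note: score merges 667 nm emission intensity with spot signal to noise over triplicate slides.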 The settings on record: EGFR binding, higher = more signal.
The target in experiment [8] is Follistatin-related protein 3 (Homo sapiens) (UniProt O95633). Kind of experiment: FSTL3 binders on small-molecule microarrays, primary screen, biochemical, small-molecule microarray, 635 nm fluorescence (AID 1105).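 Note: score merges emission near 667 nm and signal to noise per printed spot across three slides.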 The settings on record: FSTL3 binding, higher = more signal.
Chain of Follistatin-related protein 3 (Homo sapiens) (O95633 whole entry, looked up): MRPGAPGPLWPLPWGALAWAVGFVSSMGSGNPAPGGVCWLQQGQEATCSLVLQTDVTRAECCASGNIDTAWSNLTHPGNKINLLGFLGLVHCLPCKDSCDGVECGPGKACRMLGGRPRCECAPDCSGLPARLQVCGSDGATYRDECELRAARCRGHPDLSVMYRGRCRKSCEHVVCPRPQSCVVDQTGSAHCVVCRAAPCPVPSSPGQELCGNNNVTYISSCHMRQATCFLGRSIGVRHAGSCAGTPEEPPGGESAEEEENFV
Experiment [9] concerns the target Dickkopf-related protein 1 (Homo sapiens) (UniProt O94907). Kind of experiment: DKK1 binders on small-molecule microarrays, primary screen, biochemical, small-molecule microarray, 635 nm fluorescence scan (AID 1106).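 Note: score merges emission near 667 nm with signal to noise over three replicate slides.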 The settings on record: DKK1 binding, higher = more signal.
Experiment [10] deals with Inhibin beta A chain (activin A). Description: INHBA (activin A) binders on microarrays, primary screen, biochemical, small-molecule microarray, 635 nm fluorescence scan (AID 1107).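 Note: mouse activin A protein probed at 4.33 µg/mL on printed slides; score merges bound-protein fluorescence near 667 nm with spot signal-to-noise.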 The settings on record: small-molecule microarray binding, higher = more signal.
In experiment [11] the test system is Human papillomavirus type 1a protein E7 (residues 44-93). Description: HPV1a E7 fragment binders on microarrays, primary screen, biochemical, small-molecule microarray, residues 44-93, 635 nm fluorescence (AID 1108).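 Note: E7 fragment applied at 1 µg/mL in TBST for 1 h at 4 C; score combines spot fluorescence with its signal to noise ratio.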 The note with it: small-molecule microarray binding, fluorescence 635 nm; higher = more signal.
A short description of experiment [12]: modulators of HCV replicon luciferase signal, primary screen, HCV replication inhibitor project, Huh7 cells, luciferase reporter (AID 1109).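 Note: huh7 hepatoma cells harbouring a luciferase neomycin HCV replicon reporter; luciferase luminescence as measure of HCV replicon replication; test concentration not given here.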 The settings on record: 48 h, higher = more signal. (In antiviral work, replicon cells carry a viral genome segment that copies itself.)
Experiment [13] addresses Left-right determination factor 2 (Homo sapiens) (UniProt O00292). Description: LEFTY2 binders on small-molecule microarrays, primary screen, biochemical, small-molecule microarray, 635 nm fluorescence scan (AID 1110). The note with it: LEFTY2 binding, higher = more signal.
Experiment [14] has as its target Calmodulin-1 (Homo sapiens) (UniProt P0DP23). Description: CALM1 binders on microarrays, EGTA buffer, profiling panel, biochemical, small-molecule microarray, Cy5-labelled CALM1 (AID 1111).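 Note: labelled calmodulin applied in Tris saline Tween buffer holding calcium plus EGTA and DTT.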 The settings on record: Cy5-CALM1 binding fluorescence, higher = more signal.
For experiment [15] the target is unchanged. Description: calcium-bound CALM1 binders on microarrays, profiling panel, artefact control for SMM control-protein annotation, biochemical, small-molecule microarray, Cy5-labelled CALM1, plus calcium (AID 1112).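 Note: score merges spot fluorescence with signal to noise from triplicate slides.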 The note with it: Cy5-CALM1 binding fluorescence, higher = more signal.
Experiment [16] is described as follows: small-molecule microarray binders of probe aWnt5a, primary screen, biochemical, biotinylated probe, 635/667 nm fluorescence (AID 1113).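 Note: score merges 667 nm fluorescence intensity with signal-to-noise per printed feature.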 The settings on record: higher = more signal.
Experiment [17] can be described thus: small-molecule microarray binders of probe aShh, primary screen, biochemical, biotinylated probe, 635/667 nm fluorescence (AID 1114).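 Note: probe is biotin-labelled aShh protein from a stem cell growth factor screen; measures binding of labelled protein to compounds printed on the slide; score merges feature fluorescence at 667 nm with signal-to-noise.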 The settings on record: higher = more signal.
Experiment [18] is described as follows: small-molecule microarray binders of probe aNog, primary screen, biochemical, biotinylated probe, 635/667 nm fluorescence (AID 1115).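 Note: probe is biotinylated aNog protein used at 0.15 µg/mL for 1 h at 4 C; z-score combines 667 nm fluorescence of each spot with its signal to noise.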 The settings on record: higher = more signal.
Experiment [19] addresses Torsin-1A-interacting protein 1 (Homo sapiens) (UniProt Q5JTV8). Kind of experiment: LAP1 binders from COS7 cell lysate, primary screen, small-molecule microarray, 635/667 nm fluorescence (AID 1116). The note with it: COS7-hLAP1 lysate binding, 635 nm fluorescence, higher = more signal.
Experiment [20] concerns the target Alpha-bungarotoxin (Bungarus multicinctus) (UniProt P60615). Description: alpha-bungarotoxin binders on microarray, profiling panel, artefact control for SMM control protein annotation, biochemical, small-molecule microarray, Alexa647 label, 635/667 nm fluorescence (AID 1117). The note with it: alpha-BTX-A647 binding fluorescence, higher = more signal.

Chain of Torsin-1A-interacting protein 1 (Homo sapiens) (Q5JTV8 whole entry, looked up): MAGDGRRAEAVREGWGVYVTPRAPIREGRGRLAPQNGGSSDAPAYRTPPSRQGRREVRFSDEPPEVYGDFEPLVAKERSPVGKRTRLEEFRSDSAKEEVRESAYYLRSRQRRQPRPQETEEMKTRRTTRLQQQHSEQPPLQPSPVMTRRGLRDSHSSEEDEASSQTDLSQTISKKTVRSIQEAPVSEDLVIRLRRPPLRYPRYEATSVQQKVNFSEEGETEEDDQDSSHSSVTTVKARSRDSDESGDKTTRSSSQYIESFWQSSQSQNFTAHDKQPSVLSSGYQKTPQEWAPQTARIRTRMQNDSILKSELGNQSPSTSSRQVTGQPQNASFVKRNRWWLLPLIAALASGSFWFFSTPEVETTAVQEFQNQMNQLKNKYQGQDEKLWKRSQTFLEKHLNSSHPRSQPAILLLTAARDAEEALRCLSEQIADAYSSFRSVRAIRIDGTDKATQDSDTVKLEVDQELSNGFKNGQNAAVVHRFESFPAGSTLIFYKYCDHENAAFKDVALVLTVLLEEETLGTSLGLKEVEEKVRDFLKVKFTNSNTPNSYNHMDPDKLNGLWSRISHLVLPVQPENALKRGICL
Chain of Alpha-bungarotoxin (Bungarus multicinctus) (P60615 whole entry, looked up): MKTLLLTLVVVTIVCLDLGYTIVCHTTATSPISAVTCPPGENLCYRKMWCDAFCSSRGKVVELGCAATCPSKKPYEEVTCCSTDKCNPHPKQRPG
Chain of Left-right determination factor 2 (Homo sapiens) (O00292 whole entry, looked up): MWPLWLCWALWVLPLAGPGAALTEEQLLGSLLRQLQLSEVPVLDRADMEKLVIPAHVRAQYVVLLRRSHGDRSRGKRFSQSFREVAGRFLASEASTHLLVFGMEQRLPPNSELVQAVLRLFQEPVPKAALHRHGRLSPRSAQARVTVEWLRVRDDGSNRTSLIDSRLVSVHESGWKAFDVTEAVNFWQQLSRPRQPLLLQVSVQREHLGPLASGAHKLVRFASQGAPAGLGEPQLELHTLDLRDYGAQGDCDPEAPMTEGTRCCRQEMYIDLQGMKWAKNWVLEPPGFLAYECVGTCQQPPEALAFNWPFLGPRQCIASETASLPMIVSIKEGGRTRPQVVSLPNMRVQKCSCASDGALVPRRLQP
Chain of Epidermal growth factor receptor (Homo sapiens) (P00533 whole entry, looked up): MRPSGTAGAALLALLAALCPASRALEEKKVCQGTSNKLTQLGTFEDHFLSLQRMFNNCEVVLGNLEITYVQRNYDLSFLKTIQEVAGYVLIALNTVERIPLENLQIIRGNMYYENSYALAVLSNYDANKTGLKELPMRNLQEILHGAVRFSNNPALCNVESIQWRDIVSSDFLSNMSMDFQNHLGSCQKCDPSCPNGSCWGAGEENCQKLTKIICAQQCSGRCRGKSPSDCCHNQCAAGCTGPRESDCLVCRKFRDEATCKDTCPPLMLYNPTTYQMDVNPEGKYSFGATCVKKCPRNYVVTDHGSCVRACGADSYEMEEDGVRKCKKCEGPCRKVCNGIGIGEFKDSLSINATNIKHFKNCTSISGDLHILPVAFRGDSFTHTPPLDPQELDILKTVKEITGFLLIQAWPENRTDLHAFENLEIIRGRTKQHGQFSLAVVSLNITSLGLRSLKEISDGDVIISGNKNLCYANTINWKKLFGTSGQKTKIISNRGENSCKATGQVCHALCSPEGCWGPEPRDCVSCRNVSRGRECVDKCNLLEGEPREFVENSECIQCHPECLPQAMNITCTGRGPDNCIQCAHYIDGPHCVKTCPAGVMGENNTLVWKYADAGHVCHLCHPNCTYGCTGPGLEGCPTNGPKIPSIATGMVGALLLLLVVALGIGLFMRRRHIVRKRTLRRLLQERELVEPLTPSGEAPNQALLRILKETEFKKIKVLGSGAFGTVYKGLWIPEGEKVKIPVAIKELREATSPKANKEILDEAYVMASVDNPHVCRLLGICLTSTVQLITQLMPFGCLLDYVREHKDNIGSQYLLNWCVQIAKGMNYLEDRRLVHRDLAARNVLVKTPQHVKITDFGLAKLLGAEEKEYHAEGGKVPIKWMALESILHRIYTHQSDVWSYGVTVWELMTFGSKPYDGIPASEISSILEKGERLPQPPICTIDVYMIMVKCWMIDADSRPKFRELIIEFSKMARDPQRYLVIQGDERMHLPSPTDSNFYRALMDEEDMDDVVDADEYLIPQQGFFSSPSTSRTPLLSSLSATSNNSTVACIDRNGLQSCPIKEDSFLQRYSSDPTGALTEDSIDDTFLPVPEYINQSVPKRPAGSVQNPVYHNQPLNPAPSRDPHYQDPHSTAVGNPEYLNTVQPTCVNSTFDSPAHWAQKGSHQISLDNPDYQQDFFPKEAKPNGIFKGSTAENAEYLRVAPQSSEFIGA
Chain of Dickkopf-related protein 1 (Homo sapiens) (O94907 whole entry, looked up): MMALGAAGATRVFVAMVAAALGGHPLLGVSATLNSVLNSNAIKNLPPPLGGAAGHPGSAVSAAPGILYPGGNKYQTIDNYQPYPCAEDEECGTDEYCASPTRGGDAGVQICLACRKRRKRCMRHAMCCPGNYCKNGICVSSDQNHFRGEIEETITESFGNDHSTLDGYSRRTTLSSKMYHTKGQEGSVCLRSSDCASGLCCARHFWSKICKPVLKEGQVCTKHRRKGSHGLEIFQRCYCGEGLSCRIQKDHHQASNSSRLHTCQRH

Turning to `C=CCNC(=O)[C@H]1[C@@H]2C(=O)O[C@@H](c3ccccc3)[C@@H](c3ccccc3)N2[C@@H](c2ccc(O)cc2)[C@]12C(=O)N(C(=O)OCCOC)c1ccc(C#Cc3ccc(OC)cc3)cc12`, the composite z-score in [1] was 1.21; in experiment [2], -0.0387; in experiment [3], 0.478; in experiment [5], 0.88; in experiment [6], 1.08; in experiment [7], 0.215. The composite z-score in experiment [8] was 0.448; in experiment [9] it was 0.211; in experiment [10], 0.794; in experiment [11], 1.33; in experiment [13], 0.254; in [14], 1.38. In addition, the composite z-score in experiment [15] was -0.0807; in experiment [16], -0.001; in [17], 0.229; in experiment [18] it was -0.477; in experiment [19], 0.42; in [20], 0.286. For the same compound, the z-score in experiment [4] was -0.294 (inactive); in experiment [12] it was -1.09.

As for `CC(C)C[C@@H]1NC(=O)[C@H]2C[C@@H](C(=O)O)[C@@H](c3cccc(OCCO)c3)N2C1=O`, the composite z-score turned out to be 0.524 in [1]; 0.0083 in experiment [2]; 0.677 in experiment [3]; 0.0039 in experiment [5]; 0.969 in experiment [6]; 0.193 in experiment [7]. For the same compound, the composite z-score in experiment [8] is 1.2; in experiment [9] it was 1.11; in experiment [10] it was 1.19; in experiment [11], -0.239; in experiment [13], 0.779; in experiment [14], -0.418. Besides, the composite z-score in experiment [15] is -0.2; in experiment [16] it was -0.0704; in experiment [17], -0.0289; in [18], -0.0503; in experiment [19], 0.884; in experiment [20] it was 0.209. Further, the z-score in [4] was 0.256 (inactive); in experiment [12], 2.62.

`COc1ccc(C#Cc2ccc3c(c2)[C@]2(C(=O)N3)[C@H](c3ccccc3OCCO)N3[C@H](c4ccccc4)[C@H](c4ccccc4)OC(=O)[C@H]3[C@@H]2C(=O)NC[C@H](O)c2ccccc2)cc1`: the composite z-score was 1.3 in experiment [1]; 0.183 in experiment [2]; -0.0392 in [3]; 1.33 in experiment [5]; 1.31 in [6]; 0.573 in experiment [7]. The composite z-score was 1.34 in [8]; 1.2 in experiment [9]; -0.0784 in [10]; 1.32 in [11]; 1.02 in [13]; 1.11 in experiment [14]. Further, the composite z-score was -0.127 in [15]; -0.0846 in experiment [16]; -0.16 in [17]; -0.479 in experiment [18]; 1.01 in [19]; 1.26 in experiment [20]. Further, the values for the z-score in [4] and in [12] were -2.01 (inactive) and -2.93, respectively.

As to `C[C@]1(C(=O)O)c2ccccc2C(=O)N(Cc2cc(C(F)(F)F)cc(C(F)(F)F)c2)[C@H]1c1ccc(CO)cc1`, the composite z-score in experiment [1] was -0.822; in experiment [2] it was 0.324; in experiment [3] it was 0.55; in [5], -0.04; in experiment [6], -0.25; in experiment [7], -0.641. For the same compound, the composite z-score in [8] was 0.142; in [9], 0.123; in experiment [10], 0.41; in experiment [11] it was 0.966; in experiment [13], -0.255; in [14], -0.076. Further, the composite z-score in experiment [15] is -1.16; in [16], -0.145; in experiment [17], -0.214; in [18], 0.081; in [19] it was -0.0827; in experiment [20], 0.764. For the same compound, the z-score in [4] was 0.487 (inactive); in [12] it was 1.07.

Take `O=C1O[C@H](c2ccccc2)[C@H](c2ccccc2)N2[C@H]1[C@@H](C(=O)O)[C@]1(C(=O)Nc3ccccc31)[C@H]2c1ccc(OCCO)cc1`: the composite z-score is 0.975 in experiment [1]; -0.0668 in experiment [2]; -0.0097 in experiment [3]; 0.141 in experiment [5]; -0.0583 in [6]; -0.055 in [7]. The composite z-score in experiment [8] was 0.0497; in [9], -0.449; in experiment [10], 0.601; in experiment [11], 1.45; in [13] it was -0.242; in [14], 1.58. Also, the composite z-score in [15] was 0.5; in [16] it was -0.0977; in experiment [17], -0.187; in [18] it was -0.574; in experiment [19] it was 0.811; in [20], 0.968. Moreover, the z-score in experiment [4] was -0.749 (inactive); in [12], 0.042.
